High-throughput results (PubChem)
hcDAF12 agonist – activators of H. contortus DAF-12 nuclear receptor. HEK293 hcDAF-12 lit1-tk-luc reporter, luminescence; 0% DMSO, 100% Δ7-dafachronic acid. activation, % at 6.8 µM. hit rate 1.4% among 370,000;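 active = activation above the mean of all tested compounds plus 3 SD, cut at about 5.5% in these data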;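 also: 100% = response to 3 µM Δ7-dafachronic acid high control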
DAX1 inh-1 – DAX1 (NR0B1) inhibition, primary screen. inhibition, % at 6.8 µM. hit rate 1.1% among 370,000. HEK293T StAR-luciferase reporter, SF-1/DAX-1 repression relief;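 active = inhibition above the mean over all tested compounds plus 3 SD, cut at about 3.6% in these data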;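 also: 0% = DAX-1 cells with DMSO and 100% = cells lacking DAX-1 with DMSO; higher inhibition means more luminescence from relief of DAX-1 repression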
hgDAF12 agonist – agonists of H. glycines DAF-12 nuclear receptor; HEK293 GAL4-hgDAF12 UAS-luciferase reporter, agonist luminescence; normalized to butyrate control; activation, % at 6.8 µM; hit rate 1.8% among 370,000; AID 687014;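 active = activation above a cutoff set at the mean of all screened compounds plus 3 SD, cut at about 10% in these data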;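 also: 0% = DMSO wells and 100% = sodium butyrate wells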
DAX1 inh-2 – NR0B1 (DAX1) inhibition | HEK293 Gal4-DAX1 luciferase reporter, luminescence | inhibition, % at 6.75 µM | hit rate 0.99% among 340,000;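 active = inhibition above the mean over all tested compounds plus 3 SD, cut at about 4.2% in these data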;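 also: 0% = DAX1-transfected cells with DMSO and 100% = empty-vector control cells with DMSO; inhibition shows as a rise in luminescence from relieved DAX1 repression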
Target sequence (P51843 207-470 limits assumed): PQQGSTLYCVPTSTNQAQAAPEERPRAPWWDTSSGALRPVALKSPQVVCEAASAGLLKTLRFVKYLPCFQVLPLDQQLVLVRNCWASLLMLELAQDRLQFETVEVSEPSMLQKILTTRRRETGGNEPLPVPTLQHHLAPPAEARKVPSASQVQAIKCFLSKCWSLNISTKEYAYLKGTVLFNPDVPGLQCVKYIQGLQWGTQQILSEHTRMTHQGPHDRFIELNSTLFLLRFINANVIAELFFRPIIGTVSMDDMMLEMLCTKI
ssDAF-12 act – S. stercoralis DAF-12 activation, primary screen; hit rate 1% among 370,000; HEK293 ssDAF-12/GRIP1 lit1-tk-luc reporter, luminescence; % of 3 µM dafachronic acid response; activation, % at 6.8 µM;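 active = activation above the mean over all tested compounds plus 3 SD, cut at about 0.9% in these data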;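 also: 0% = DMSO-only wells and 100% = 3 µM delta7-dafachronic acid wells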
* = called active by the depositor. Compounds with a hit are over-represented: about 4.1% of the library has one in this group of screens.

`Cc1cc2c(c(C)c1CCO)C(=O)[C@H](C)C2` gave hcDAF12 agonist -1, DAX1 inh-1 1, hgDAF12 agonist 2, DAX1 inh-2 4.7* and ssDAF-12 act -1.
COc1ccccc1CCC(=O)OCC(=O)Nc1ccc(C(N)=O)cc1 was read as hcDAF12 agonist 2, DAX1 inh-1 1, hgDAF12 agonist 0, DAX1 inh-2 0 and ssDAF-12 act -1.
`Cc1cc(C)c(NC(=O)C2CCCN2CCO)c(C)c1` (stereo unspecified) gave hcDAF12 agonist 1, DAX1 inh-1 1, hgDAF12 agonist 0, DAX1 inh-2 1 and ssDAF-12 act -1.
For C[C@H]1[C@H](C)CC[C@]2(C(=O)O)CC[C@]3(C)C(=CC[C@@H]4[C@@]5(C)CC[C@H](O)C(C)(C)[C@@H]5CC[C@]43C)[C@H]12 the results were hcDAF12 agonist 2, DAX1 inh-1 0, hgDAF12 agonist 0, DAX1 inh-2 0 and ssDAF-12 act -1.
`CCS(=O)(=O)N1CCc2nc(-c3ccccc3)sc2C1` gave hcDAF12 agonist 3, DAX1 inh-1 2, hgDAF12 agonist 12*, DAX1 inh-2 4.9* and ssDAF-12 act 0.
`CCc1cc2c(=O)c(-c3cnn(-c4ccccc4)c3)c(C)oc2cc1OCC(=O)Nc1cccc(C)c1` gave hcDAF12 agonist -1, DAX1 inh-1 -1, hgDAF12 agonist -2, DAX1 inh-2 1 and ssDAF-12 act -1.
For COc1ccc(C(=O)Nc2cnc3ccccn3c2=O)cc1 the results were hcDAF12 agonist 1, DAX1 inh-1 3, hgDAF12 agonist 12*, DAX1 inh-2 4 and ssDAF-12 act 0.
COC(=O)c1cc(-c2cccc3c2sc2ccccc23)c(=O)n2c1CCC2 was read as hcDAF12 agonist 1, DAX1 inh-1 -2, hgDAF12 agonist -3 and ssDAF-12 act 0.
Screening CC(C)Sc1nnc(NC(=O)c2ccco2)s1 returned hcDAF12 agonist 0, DAX1 inh-1 2, hgDAF12 agonist 8, DAX1 inh-2 1 and ssDAF-12 act 1.8*.
N/C(=N\OC(=O)c1cccc(Br)c1)c1ccccc1 was read as hcDAF12 agonist 6.1*, DAX1 inh-1 2, hgDAF12 agonist 10, DAX1 inh-2 2 and ssDAF-12 act 1.3*.
For COc1ccc(C(=O)Nc2ccc3ccccc3n2)cc1OC the results were hcDAF12 agonist 2, DAX1 inh-1 1, hgDAF12 agonist 10, DAX1 inh-2 4.8* and ssDAF-12 act 0.
Screening CC(=O)CCc1oc2ccccc2c1-c1ccccc1 returned hcDAF12 agonist -1, DAX1 inh-1 0, hgDAF12 agonist 1, DAX1 inh-2 0 and ssDAF-12 act -2.
`O=C(N[C@H](Cc1ccccc1)C(=O)NC1CCCCC1)[C@H]1O[C@@H](n2ccc(=O)[nH]c2=O)[C@H](O)[C@@H]1O` gave hcDAF12 agonist 1, DAX1 inh-1 0, hgDAF12 agonist -3 and ssDAF-12 act -1.
Screening Cc1cc(OCC(=O)N(C)Cc2ccccc2)ccc1Br returned hcDAF12 agonist -1, DAX1 inh-1 -1, hgDAF12 agonist 5, DAX1 inh-2 1 and ssDAF-12 act 0.
Screening Nc1nnc(/C=C/c2ccccc2)s1 returned hcDAF12 agonist 5.8*, DAX1 inh-1 1, hgDAF12 agonist 6, DAX1 inh-2 -1 and ssDAF-12 act -1.
`C#CCNC(=O)C[C@H]1C(=O)N(Cc2ccc(OC)cc2)C2=CCCCC[C@@]21C(=O)OC` gave hcDAF12 agonist -1, DAX1 inh-1 -1, hgDAF12 agonist 2 and ssDAF-12 act -1.
`Cc1cc(C)cc(CC(=O)N2CCC2(C)C(=O)NS(=O)(=O)c2ccc(Br)cc2)c1` (stereo unspecified) gave hcDAF12 agonist -1, DAX1 inh-1 1, hgDAF12 agonist 10 and ssDAF-12 act -1.
For Clc1cccc(/C=N/Nc2nc(Cl)nc3ccccc23)c1 the results were hcDAF12 agonist 6.6*, DAX1 inh-1 2, hgDAF12 agonist 5, DAX1 inh-2 4 and ssDAF-12 act 0.
For COc1ccc(NC(=O)CN(C)C(=O)Cc2c[nH]c3ccccc23)cc1 the results were hcDAF12 agonist 6.4*, DAX1 inh-1 1, hgDAF12 agonist 0, DAX1 inh-2 1 and ssDAF-12 act 0.
COc1ccc(C2CC(c3ccc(C)o3)=NN2C(C)=O)cc1 (stereo unspecified) was read as hcDAF12 agonist 1, DAX1 inh-1 2, hgDAF12 agonist 9, DAX1 inh-2 1 and ssDAF-12 act 0.
Screening Cc1ccc(C(=O)Nc2ccc(Nc3ccccc3)cc2)c(Cl)c1 returned hcDAF12 agonist -2, DAX1 inh-1 0, hgDAF12 agonist 1, DAX1 inh-2 -1 and ssDAF-12 act 2.0*.
Screening NNC(=O)c1ccc(Cn2cc(Br)cn2)cc1 returned hcDAF12 agonist 0, DAX1 inh-1 -1, hgDAF12 agonist 3, DAX1 inh-2 0 and ssDAF-12 act -1.
`O=C(Cn1nnc(-c2ccccc2Cl)n1)N1CCCCC1` gave hcDAF12 agonist 0, DAX1 inh-1 1, hgDAF12 agonist 7, DAX1 inh-2 4.6* and ssDAF-12 act 0.
`O=C(O)c1ccc2c(c1)C(=O)N(CCc1c[nH]c3ccccc13)C2=O` gave hcDAF12 agonist 5.8*, DAX1 inh-1 0, hgDAF12 agonist 3, DAX1 inh-2 1 and ssDAF-12 act 0.
CC(NC(=O)CN1C(=O)NC2(CCCCCCC2)C1=O)c1ccccc1 (stereo unspecified) was read as hcDAF12 agonist 2, DAX1 inh-1 -1, hgDAF12 agonist -1, DAX1 inh-2 0 and ssDAF-12 act 0.
For CC1(C)CC(NCCC(c2ccccc2)c2ccco2)CCO1 (stereo unspecified) the results were hcDAF12 agonist 2, DAX1 inh-1 1, hgDAF12 agonist 1, DAX1 inh-2 8.2* and ssDAF-12 act -2.
For CN(C)C(=O)NCCCC#Cc1ccccc1 the results were hcDAF12 agonist 0, DAX1 inh-1 -1, hgDAF12 agonist -2 and ssDAF-12 act -2.
Screening COC(=O)C/C(C)=N/Nc1ccc(S(=O)(=O)N2CCCC2)cc1[N+](=O)[O-] returned hcDAF12 agonist -2, DAX1 inh-1 0, hgDAF12 agonist -4, DAX1 inh-2 4.5* and ssDAF-12 act -1.
Screening Cn1c(=O)c2nc(-c3ccccc3)c(-c3ccccc3)nc2n(C)c1=O returned hcDAF12 agonist 0, DAX1 inh-1 0, hgDAF12 agonist -1, DAX1 inh-2 4.5* and ssDAF-12 act -1.
`Cc1ccc(OC(=O)COc2ccccc2C)c(-n2nc3ccccc3n2)c1` gave hcDAF12 agonist 6.2*, DAX1 inh-1 3, hgDAF12 agonist 10, DAX1 inh-2 1 and ssDAF-12 act 0.
For O=C(Nc1ccc(CN2CCOCC2)cc1)c1cc2ccccc2o1 the results were hcDAF12 agonist 6, DAX1 inh-1 3.6*, hgDAF12 agonist 8, DAX1 inh-2 -1 and ssDAF-12 act 0.
O=C(CCc1nc2ccccc2s1)Nc1ccccc1 was read as hcDAF12 agonist -1, DAX1 inh-1 -1, hgDAF12 agonist -1, DAX1 inh-2 -1 and ssDAF-12 act -1.
